# Assay results: PubChem BioAssay (Tox21)
# A number with no mark means an inactive call. Results filed as inconclusive are left out. Entries that show only a call come without a potency. Activity calls are given as the source filed them. Unless noted, calls come from the whole dose curve; as a rule, active = well fitted curve in the direction sought with a large enough effect in the repeat runs; inconclusive = weak or mixed curves; inactive = no such curve, though single readings can be large; an effect the other way counts as inactive or inconclusive.
# Experiments:
# [1] = qHTS assay to identify small molecule agonists of the estrogen receptor alpha (ER-alpha) signaling pathway in the presence of an antagonist - cell viability counter screen (AID 1259386);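 note: series mostly up to about 92 µM; cells exposed to compounds for 22 h at 37 °C before the viability read; nearly all actives have a fitted effect of over 30% in size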
# In short: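 VM7Luc4E2, stripped-serum pre-culture 5 d; 24hr plating; +ICI-182,780 10.0nM final; cpds 15 conc, 22hr, 37C/5% CO2; CellTiter-Fluor added at 21hr, fluorescence 1hr later.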
# [2] = qHTS assay to identify small molecule antagonists of the TGF-beta/Smad signaling pathway - cell viability counter screen (AID 1346824); note: nearly all actives have a fitted effect of over 50% in size
# In short: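 SBE-bla HEK 293T cells, incubated overnight, then compound plus 0.25 ng/mL TGF-beta1 (stock added) for 5 hr at 37 C. Viability was read in the same wells by CellTiter-Glo luminescence after 30 min at room temperature.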
# [3] = qHTS assay to identify small molecule agonists of the TGF-beta/Smad signaling pathway - cell viability counter screen (AID 1346829); note: top concentration of the series differs between compounds; nearly all actives have a fitted effect of over 45% in size
# In short: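 CellTiter-Glo luminescence readout; SBE-bla HEK 293T cells, overnight plating, compound 5 hr at 37 C/5% CO2, then bla substrate 2 hr RT, then CellTiter-Glo 30 min RT.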
# [4] = qHTS assay to identify small molecule agonists of the TGF-beta/Smad signaling pathway (AID 1346859; active = well fitted activation curve with a large enough effect in the signal ratio in the repeat runs, not every such curve was filed as active; the % refers to the signal ratio; note: series mostly up to about 77 µM)
# In short: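 HEK 293T cells stably carrying a beta-lactamase reporter driven by the Smad binding element were seeded overnight, exposed to DMSO-dissolved compounds for 5 hr at 37 C, 5% CO2, then loaded with FRET substrate for 2 hr at room temperature.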
# [5] = Human pregnane X receptor (PXR) small molecule agonists, qHTS cell viability counter screen (AID 1346977); note: nearly all actives have a fitted effect of over 50% in size
# In short: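 PXR-Luc HepG2 cells in medium with 5% charcoal-stripped FBS were pre-incubated 5hr, then exposed to compounds for 24hr at 37C. Viability was read in the same wells by CellTiter-Fluor fluorescence, reagent added after 23hr with a 1hr incubation.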
# [6] = Caspase-3/7 induction in HepG2 cells by small molecules, qHTS assay (AID 1346978); note: nearly all actives have a fitted effect of over 15% in size
# In short: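 Wild-type HepG2 cells, 2,000/well, settled 5 hr at 37 C and 5% CO2, then compound-treated for 17 hr; caspase-3/7 activity read by luminescent Caspase-Glo 3/7 after 30 min at room temperature.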
# [7] = Caspase-3/7 induction in CHO-K1 cells by small molecules, qHTS assay (AID 1346980); note: nearly all actives have a fitted effect of over 15% in size
# In short: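 Wild-type CHO-K1 cells exposed to compounds for 17hr at 37 C, 5% CO2. Caspase-3/7 activity then measured by Caspase-Glo 3/7 luminescence after 30min at room temperature.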
# [8] = Caspase-3/7 induction in HepG2 cells by small molecules, qHTS cell viability counter screen (AID 1346981); note: series mostly up to about 92 µM; nearly all actives have a fitted effect of over 30% in size
# In short: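 HepG2, WT, 2,000 cells/well; 5 hr pre-incubation 37 C/5% CO2; compound pin-transferred from DMSO; 16 hr exposure; CellTiter-Fluor, 1 hr; fluorescence read.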
# [9] = target: Nuclear receptor subfamily 1 group I member 2 (Homo sapiens) (UniProt O75469); assay: Human pregnane X receptor (PXR) small molecule agonists, qHTS assay (AID 1346982); note: nearly all actives have a fitted effect of over 35% in size; note: potency is the fitted concentration of half-maximal effect
# Sequence of Nuclear receptor subfamily 1 group I member 2 (Homo sapiens) (O75469 whole entry, looked up): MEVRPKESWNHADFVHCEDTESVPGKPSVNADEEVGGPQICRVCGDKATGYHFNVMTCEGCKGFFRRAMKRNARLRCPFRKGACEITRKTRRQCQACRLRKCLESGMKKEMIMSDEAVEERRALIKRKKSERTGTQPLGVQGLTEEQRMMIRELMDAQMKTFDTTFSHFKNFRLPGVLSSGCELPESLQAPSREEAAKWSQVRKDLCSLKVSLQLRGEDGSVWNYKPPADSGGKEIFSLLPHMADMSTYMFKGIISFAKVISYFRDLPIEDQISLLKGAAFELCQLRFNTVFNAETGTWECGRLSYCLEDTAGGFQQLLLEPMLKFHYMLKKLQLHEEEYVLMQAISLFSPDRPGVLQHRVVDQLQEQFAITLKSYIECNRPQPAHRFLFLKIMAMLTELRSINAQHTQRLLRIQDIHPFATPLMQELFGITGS
# In short: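 Luciferase signal from ONE-Glo (30 min, room temperature) measured activation of hPXR-driven CYP3A4 reporter expression in PXR-Luc HepG2 cells treated with compounds for 24 hr at 37 C.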
# [10] = qHTS assay to identify small molecule agonists or antagonists of the thyroid stimulating hormone receptor (TSHR) signaling pathway - wild type cell line counter screen (AID 1259384; calls by dose curve)
# In short: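 Wild-type Hek293 cells, 800/well, 18 h at 37C, then compound with Ro20-1724 for 30 min RT. cAMP by HTRF (cAMP-d2/anti-cAMP cryptate), 1 h RT, fluorescence read. 15 concentrations, triplicates.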
# [11] = target: Progesterone receptor (Homo sapiens) (UniProt P06401); assay: qHTS assay to identify small molecule agonists of the progesterone receptor (PR) signaling pathway (AID 1346784; calls by dose curve; note: nearly all actives have a fitted effect of over 30% in size)
# Sequence of Progesterone receptor (Homo sapiens) (P06401 whole entry, looked up): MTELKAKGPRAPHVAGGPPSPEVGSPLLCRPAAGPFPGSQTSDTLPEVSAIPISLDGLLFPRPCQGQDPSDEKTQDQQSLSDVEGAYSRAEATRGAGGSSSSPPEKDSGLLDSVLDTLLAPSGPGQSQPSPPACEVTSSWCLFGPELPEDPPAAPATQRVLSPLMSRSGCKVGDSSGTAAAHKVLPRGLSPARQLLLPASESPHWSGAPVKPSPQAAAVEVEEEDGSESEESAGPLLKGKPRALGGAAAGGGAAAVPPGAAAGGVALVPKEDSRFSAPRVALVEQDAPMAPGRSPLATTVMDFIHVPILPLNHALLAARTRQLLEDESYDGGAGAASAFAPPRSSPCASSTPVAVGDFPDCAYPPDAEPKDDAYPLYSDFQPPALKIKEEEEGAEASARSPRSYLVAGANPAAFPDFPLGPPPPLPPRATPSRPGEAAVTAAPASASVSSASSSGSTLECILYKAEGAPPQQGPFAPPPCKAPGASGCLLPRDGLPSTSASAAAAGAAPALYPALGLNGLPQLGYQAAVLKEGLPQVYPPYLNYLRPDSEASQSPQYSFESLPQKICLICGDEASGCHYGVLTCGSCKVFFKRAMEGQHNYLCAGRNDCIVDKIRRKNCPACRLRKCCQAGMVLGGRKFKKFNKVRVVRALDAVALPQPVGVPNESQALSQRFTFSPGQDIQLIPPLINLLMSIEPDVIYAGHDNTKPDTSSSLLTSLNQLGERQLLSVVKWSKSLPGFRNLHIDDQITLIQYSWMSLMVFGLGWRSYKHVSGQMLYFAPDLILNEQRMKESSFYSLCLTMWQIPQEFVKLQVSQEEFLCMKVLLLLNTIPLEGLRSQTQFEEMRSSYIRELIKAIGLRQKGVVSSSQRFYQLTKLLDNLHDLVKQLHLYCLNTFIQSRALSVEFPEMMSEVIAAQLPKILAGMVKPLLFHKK
# In short: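 PR-UAS-bla HEK 293T cells carrying a UAS-driven beta-lactamase reporter were seeded in medium with 2% charcoal-stripped FBS, preincubated 6 hr at 37C, then exposed to compounds in DMSO for 16 hr; agonism was read by LiveBLAzer B/G FRET fluorescence.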
# [12] = target: Progesterone receptor (Homo sapiens) (UniProt P06401); assay: qHTS assay to identify small molecule antagonists of the progesterone receptor (PR) signaling pathway (AID 1346795; active = well fitted inhibition curve with a large enough effect in the signal ratio in the repeat runs, not every such curve was filed as active; the % refers to the signal ratio)
# In short: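 PR-UAS-bla HEK293T cells carrying a UAS-driven beta-lactamase reporter were plated in medium with 2% charcoal-stripped FBS and rested 6 hr at 37C. Compounds were added with 1 nM R5020 (final) for 16 hr, then FRET substrate loaded 2 hr at room temperature.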
# [13] = qHTS assay to identify small molecule antagonists of the progesterone receptor (PR) signaling pathway - cell viability counter screen (AID 1346798); note: series mostly up to about 92 µM; nearly all actives have a fitted effect of over 50% in size
# In short: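 PR-UAS-bla HEK293T cells in medium with 2% charcoal-stripped FBS were treated with compounds plus R5020 for 16 hr at 37C. Cell viability was then read by CellTiter-Glo luminescence after 30 min at room temperature in the same wells.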
# [14] = qHTS assay to identify small molecule agonists of the progesterone receptor (PR) signaling pathway - cell viability counter screen (AID 1346799; calls by dose curve; note: nearly all actives have a fitted effect of over 45% in size)
# In short: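 PR-UAS-bla HEK293T cells, 3,000 per well in medium with 2% charcoal-stripped FBS, were preincubated 6 hr at 37C, then exposed to compounds for 16 hr; viability was read as CellTiter-Glo luminescence after 30 min at room temperature.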
# [15] = target: Thyrotropin-releasing hormone receptor (Homo sapiens) (UniProt P34981); assay: qHTS assay to identify small molecule antagonists of the thyrotropin-releasing hormone receptor (TRHR) signaling pathway (AID 1346877; active = well fitted inhibition curve with a large enough effect in the repeat runs, not every such curve was filed as active; note: series mostly up to about 51 µM)
# Sequence of Thyrotropin-releasing hormone receptor (Homo sapiens) (P34981 whole entry, looked up): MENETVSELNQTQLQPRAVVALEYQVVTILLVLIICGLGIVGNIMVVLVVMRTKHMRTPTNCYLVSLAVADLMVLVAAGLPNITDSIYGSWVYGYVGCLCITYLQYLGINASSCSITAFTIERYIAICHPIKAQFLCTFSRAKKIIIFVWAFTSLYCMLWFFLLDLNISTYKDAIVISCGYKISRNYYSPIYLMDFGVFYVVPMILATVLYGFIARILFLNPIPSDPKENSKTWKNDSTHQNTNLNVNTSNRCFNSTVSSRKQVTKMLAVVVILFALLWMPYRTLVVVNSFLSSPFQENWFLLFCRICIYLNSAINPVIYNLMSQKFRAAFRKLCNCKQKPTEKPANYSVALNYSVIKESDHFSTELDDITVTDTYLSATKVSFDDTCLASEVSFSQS
# In short: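 Intracellular calcium fluorescence, read kinetically every second over 3 min, reports TRH-evoked signalling in HEK293 cells carrying TRHR. Test compounds were added 5 min ahead of a 1 nM TRH challenge.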
# [16] = Caspase-3/7 induction in CHO-K1 cells by small molecules, qHTS cell viability counter screen (AID 1346979); note: nearly all actives have a fitted effect of over 35% in size
# In short: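 Wild-type CHO-K1 cells were seeded at 1,500 per well, rested 5hr at 37 C, then exposed to compounds in DMSO. After 16hr, CellTiter-Fluor reagent was added and fluorescence read 1hr later as the viability measure.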
# [17] = target: Nuclear receptor subfamily 1 group I member 2 (Rattus norvegicus) (UniProt Q9R1A7); assay: Rat pregnane X receptor (rPXR) activation by small molecules, qHTS assay (AID 1346983); conditions: rPXR luciferase reporter cells, One-Glo luminescence, 24 h; max activation: active compounds read high; note: nearly all actives have a fitted effect of over 20% in size
# Sequence of Nuclear receptor subfamily 1 group I member 2 (Rattus norvegicus) (Q9R1A7 whole entry, looked up): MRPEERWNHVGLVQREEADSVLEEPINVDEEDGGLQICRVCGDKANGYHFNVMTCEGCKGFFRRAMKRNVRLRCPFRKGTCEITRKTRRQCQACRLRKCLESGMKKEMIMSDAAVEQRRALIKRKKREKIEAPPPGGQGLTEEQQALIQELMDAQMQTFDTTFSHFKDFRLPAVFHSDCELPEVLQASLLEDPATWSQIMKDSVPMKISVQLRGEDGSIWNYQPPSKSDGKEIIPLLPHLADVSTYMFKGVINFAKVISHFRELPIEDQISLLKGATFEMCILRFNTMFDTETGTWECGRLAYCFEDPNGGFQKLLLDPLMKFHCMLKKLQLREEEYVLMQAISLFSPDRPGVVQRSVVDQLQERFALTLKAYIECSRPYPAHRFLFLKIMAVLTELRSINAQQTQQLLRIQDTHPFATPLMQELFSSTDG
# In short: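 Cell-based rPXR activation assay: rPXR cells, 2,000 per well, rested 5hr at 37 C, then exposed to compounds in DMSO for 24 hr at 37 C. Luciferase activity read by One-Glo luminescence after 30 min at room temperature.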
# [18] = target: Thyrotropin-releasing hormone receptor (Homo sapiens) (UniProt P34981); assay: qHTS assay to identify small molecule agonists of the thyrotropin-releasing hormone receptor (TRHR) signaling pathway (AID 1346891; calls by dose curve; note: series mostly up to about 58 µM)
# In short: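 TRHR-expressing HEK293 cells were plated 18 h at 37 °C/5% CO2, loaded with calcium dye 2 h at 37 °C, then given compound in DMSO; fluorescence was read kinetically for 3 min at 1 s intervals.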
Compound,outcome [1],outcome [2],outcome [3],outcome [4],outcome [5],outcome [6],outcome [7],outcome [8],Potency [9],outcome [10],Potency [11],Potency [12],outcome [13],Potency [14],outcome [15],Potency [16],max activation [17] [%],Potency [18]
CC(=O)OCC(=O)[C@@]1(O)CC[C@H]2[C@@H]3CCC4=CC(=O)C=C[C@]4(C)[C@H]3[C@@H](O)C[C@@]21C,inactive,inactive,inactive,inactive,inactive,inactive,inactive,inactive,inactive,–,–,–,–,–,–,–,–,–
CC(C)(C)NCC(O)COc1cccc2c1CCC(=O)N2 (stereo unspecified),inactive,inactive,–,inactive,inactive,inactive,–,inactive,–,inactive,inactive,inactive,inactive,inactive,inactive,inactive,-2.26,–
CCCCCCCCCCCCCCCC/C=C/C1CC(=O)OC1=O (stereo unspecified),inactive,inactive,inactive,inactive,inactive,inactive,inactive,inactive,inactive,inactive,–,–,inactive,inactive,–,inactive,–,–
CCCCS,inactive,–,inactive,inactive,inactive,inactive,inactive,inactive,inactive,inactive,inactive,–,–,inactive,inactive,inactive,–,inactive
CC[N+](C)(CC)CC,inactive,inactive,inactive,inactive,inactive,inactive,inactive,inactive,inactive,–,–,inactive,inactive,inactive,inactive,inactive,–,–
CCOC(=O)c1ccc(N(C)C)cc1,inactive,inactive,inactive,inactive,inactive,inactive,inactive,inactive,54.5 µM (active),–,inactive,inactive,inactive,inactive,–,inactive,–,–
N=C(N)N,inactive,–,inactive,inactive,inactive,inactive,inactive,inactive,inactive,inactive,inactive,inactive,inactive,inactive,inactive,inactive,–,inactive
CCCc1ncc(C(=O)O)s1,inactive,inactive,–,inactive,inactive,inactive,inactive,inactive,inactive,–,–,inactive,inactive,inactive,inactive,inactive,–,inactive
COC(=O)c1ccccc1Cl,inactive,–,inactive,inactive,inactive,inactive,–,inactive,inactive,–,–,inactive,–,–,inactive,inactive,–,–
CCOC(=O)COc1ccc2c(C)c(CCN(CC)CC)c(=O)oc2c1Cl,inactive,–,inactive,–,inactive,inactive,inactive,inactive,inactive,–,inactive,inactive,–,inactive,inactive,inactive,4.23,–
